The campaign covered roughly 16,000 compounds. About 4,000 (25%) were called active. Another 26% or so got no clear call; they are omitted. The call rests on the fitted dose curve; in most records, active means well fitted curve in the direction sought with a large enough effect; inconclusive means small, poorly fitted or top-dose-only effect, or effect the other way; inactive means no such curve, though single readings can be large or run the other way. The list is a sample of the results.
The compounds below were run against Cytochrome P450 2C9 (Homo sapiens) (UniProt P11712) (assay: Cytochrome panel assay with activity outcomes). Conditions: recombinant CYP, pro-luciferin dealkylation, luminescence, p450-cyp2c9; series mostly up to 57.1 µM; activity, negative = inhibition: at the top concentration.
Cytochrome P450 2C9 (Homo sapiens), sequence (P11712 whole entry, looked up): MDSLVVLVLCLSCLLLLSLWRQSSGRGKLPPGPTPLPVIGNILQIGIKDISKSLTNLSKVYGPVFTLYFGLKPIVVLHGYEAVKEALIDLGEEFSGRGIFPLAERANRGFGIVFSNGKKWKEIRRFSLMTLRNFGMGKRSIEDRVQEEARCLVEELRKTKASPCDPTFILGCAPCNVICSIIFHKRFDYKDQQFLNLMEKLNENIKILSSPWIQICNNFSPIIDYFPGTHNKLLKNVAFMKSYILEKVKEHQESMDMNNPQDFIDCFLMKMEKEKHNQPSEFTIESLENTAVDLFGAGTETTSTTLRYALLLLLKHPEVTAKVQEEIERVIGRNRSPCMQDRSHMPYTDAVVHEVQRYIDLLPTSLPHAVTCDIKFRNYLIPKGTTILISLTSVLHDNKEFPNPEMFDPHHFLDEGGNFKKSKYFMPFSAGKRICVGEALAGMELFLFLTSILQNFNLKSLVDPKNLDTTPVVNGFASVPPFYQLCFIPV
On the % scale 0 is the no-effect control and ±100 the full control effect.

AC50, active:
N#Cc1c(NC(=O)CCN2C(=O)c3ccccc3C2=O)oc(-c2ccccc2)c1-c1ccccc1 0.398 µM
CCOc1ccc(-n2c(C)nc3cc(C(=O)NCc4ccco4)ccc32)cc1 17.8 µM
NCCCCCCCCCCNS(=O)(=O)c1cccc2c(Cl)cccc12 0.0501 µM
CN1Cc2c(C(=O)OC(C)(C)C)ncn2-c2ccsc2C1=O 5.01 µM
O=c1ccc(NS(=O)(=O)c2ccc(Cl)cc2)cn1Cc1ccc(Cl)c(Cl)c1 1.78 µM
COc1ccc(S(=O)(=O)N2CC3C4C=CC(C4)C3C2)cc1 (centres undefined) 14.1 µM
CCOC(=O)c1c(-c2ccccc2)csc1NC(=O)c1cccc(N2C(=O)CCC2=O)c1 0.316 µM
CCOc1cc(/C=N/NC(=O)COc2cccc(C)c2)ccc1OC(=O)c1cccs1 3.16 µM
Cc1ccc(N(Cc2ccc([N+](=O)[O-])cc2)C(=O)c2ccco2)cc1 3.16 µM
COc1ccc(S(=O)(=O)NNC(=O)C2Cc3c(ccc4ccccc34)O2)cc1 (centres undefined) 7.94 µM
O=C(CNC1CCCCCC1)Nc1ccccc1N1CCCCC1 28.2 µM
CCCCC1(C)Nc2ccccc2-c2nc3ccccc3n21 (centres undefined) 12.6 µM
Cc1ccc(-c2nnc(C)c(N3CC(C)OC(C)C3)n2)cc1 (centres undefined) 17.8 µM
CCCCOC(=O)c1cc2c(cn1)[nH]c1ccccc12 7.94 µM
CN(CC(=O)Nc1ccc(F)c(F)c1)S(=O)(=O)c1cccc2nsnc12 0.355 µM
Cc1ccc(N2C(=O)C(Cl)=C(NCc3ccccc3)C2=O)c(C)c1 5.62 µM
Cc1ccc(-c2nnc(N(C)C(=O)c3cccnc3)s2)cc1 1.41 µM
Fc1ccc(NC(=S)NCCc2ccccc2)c(F)c1F 5.01 µM
Cc1ccc(SCCCn2cnc3ccccc3c2=O)cc1 12.6 µM
COc1cccc(Cn2c(=O)c(CCc3ccccc3)nc3cnc(N(C)C)nc32)c1 10 µM
Cc1nc2cncnc2n(Cc2ccccc2)c1=O 15.8 µM
CCO[C@H]1O[C@@H]([C@H](COCc2ccccc2)OCc2ccccc2)[C@@H](OCc2ccccc2)[C@H]1O 10 µM

activity, negative = inhibition, inactive:
O=c1[nH]c2cc([N+](=O)[O-])c([N+](=O)[O-])cc2[nH]c1=O 2.55%
NC(=O)CN1CCOCCOCCOCCOCCOCC1 -26.1%
CC(=O)NCCNc1cc(-c2ccccc2C(F)(F)F)ncn1 -3.9% [at 2.29 µM]
COc1ccccc1CNc1cc(-c2ccccc2C)ncn1 -15.1% [at 2.29 µM]
CCCN(CCC)S(=O)(=O)c1ccc(C(=O)O)cc1 -6.8% [at 25.6 µM]
O=C(O)COc1ccc(OCCNC[C@@H](O)COc2ccccc2)cc1 21.8%
Fc1ccc(Nc2nc(-c3ccoc3)nc3ccccc23)cc1 8.98% [at 2.29 µM]
Cc1cc(C(C)(C)C)cc(C)c1CC1=NCCN1 2.51% [at 25.6 µM]
COc1ccc(C(=O)N2CCC3(CCN(C)CC3)CC2)cc1 -6.61%
C=CCNC(=O)c1ccc(-c2nc(-c3ccc(Cl)c(Cl)c3)cs2)cc1 -18.2%
CN(CCCNC(=O)C1CCC(=O)N1Cc1ccccc1Cl)c1ccccc1 (centres undefined) -22.6%
C[N+](C)(C)c1ccc([C@H](N)C(=O)O)cc1 -14.1% [at 11.4 µM]
Cc1cccc(Oc2ncc(-c3ccc(Cl)cc3)cn2)c1C -23%
COc1ccc(NC(=O)COC(=O)Cn2c(C)nc3ccccc32)cc1OC -22.4%
CC(C)OCCCNC(=O)C1CC(=O)N(C2CCCCCCC2)C1 (centres undefined) -16.8%
Cc1ccc(NC(=S)/C(=C(\[O-])c2ccc(C)c([N+](=O)[O-])c2)[n+]2ccccc2)cc1C -13.7%
CN(C)c1cc(=O)n2c(n1)SCCC2 -4.22%
CSc1nc(C)c2c(n1)N(c1ccc(C(F)(F)F)cc1)CC2 -10.3%
N#CCCn1c(=O)c(-c2cccs2)nc2cnc(Nc3ccccc3)nc21 2.54%
Oc1ccccc1CNCc1ccccc1O -4.69% [at 11.4 µM]
COCCn1c(=O)c(-c2cccs2)nc2cnc(N3CCN(C)CC3)nc21 -17.1%
COc1ccc(CNC(=O)C2CSC(=O)C2)cc1 (centres undefined) -18.7%
CN(C)CCNc1oc(COc2ccc(Cl)cc2Cl)nc1C#N 22.6%
NC(=O)[C@@H]1CCCN1Cc1ccc2c(c1)OCO2 -2.9% [at 11.4 µM]
COCCSc1nnc(NC(=O)C(C)(C)C)s1 -21.4%
O=c1cnc2cnc(N3CCOCC3)nc2n1C1CC1 -8.29%
CCOc1ccc(-c2nnn(CC(=O)Nc3cc(OC)ccc3OC)n2)cc1OCC -21.2%

Source: PubChem BioAssay AID1851 (National Center for Advancing Translational Sciences (NCATS), 2009)
